Experimental data as given in ChEMBL document CHEMBL3433997, “St. Jude Leishmania screening dataset” (2016).

Tests used:
Format in all cases: functional
[1] = molecular target: Solute carrier family 2, facilitated glucose transporter member 1 (Homo sapiens) (UniProt P11166); test: ST_JUDE_LEISH: Cytotoxicity at 2uM final concentration against transgenic Leishmania Mexicana promastigotes LmGLUT1 that are glucose transport deficient and complemented with the human glucose transporter GLUT1. Activity is measured by DNA content using SYBR green in vitro
[2] = molecular target: Hexose transporter 1 (Plasmodium falciparum) (UniProt O97467); test: ST_JUDE_LEISH: Cytotoxicity at 2uM final concentration against transgenic Leishmania Mexicana promastigotes LmPfHT that are glucose transport deficient and complemented with the Plasmodium falciparum hexose transporter. Activity is measured by DNA content using SYBR green in vitro
[3] = molecular target: Glucose transporter (Leishmania mexicana) (UniProt O61059); test: ST_JUDE_LEISH: Cytotoxicity at 2uM final concentration against transgenic Leishmania Mexicana promastigotes LmGT2 that are glucose transport deficient and complemented with the L. Mexicana glucose transporter 2. Activity is measured by DNA content using SYBR green in vitro

Chain of Solute carrier family 2, facilitated glucose transporter member 1 (Homo sapiens) (P11166 whole entry): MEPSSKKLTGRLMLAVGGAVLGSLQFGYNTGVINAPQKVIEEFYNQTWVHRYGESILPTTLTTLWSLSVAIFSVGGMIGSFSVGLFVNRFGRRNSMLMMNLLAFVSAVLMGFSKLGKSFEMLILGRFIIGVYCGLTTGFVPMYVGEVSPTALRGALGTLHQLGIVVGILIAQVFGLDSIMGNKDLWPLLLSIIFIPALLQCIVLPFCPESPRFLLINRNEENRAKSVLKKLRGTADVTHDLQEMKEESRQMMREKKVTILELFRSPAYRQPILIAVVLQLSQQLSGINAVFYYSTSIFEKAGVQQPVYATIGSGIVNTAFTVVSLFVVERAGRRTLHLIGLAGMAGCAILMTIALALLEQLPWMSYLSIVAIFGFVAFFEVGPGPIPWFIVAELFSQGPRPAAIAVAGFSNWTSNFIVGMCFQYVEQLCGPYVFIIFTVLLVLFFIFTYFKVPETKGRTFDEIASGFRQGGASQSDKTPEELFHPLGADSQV

Structure (SMILES)	inhibition [1] [%]	inhibition [2] [%]	inhibition [3] [%]
CN1CCCN(c2ccnc3cc4c(cc23)N(C(=O)c2ccc(Cl)cc2Cl)CC4)CC1	-0.4	2.07	0.94
COc1c(C2CCN(CCCCNC(=O)c3ccc(-c4ccc(C#N)cc4)c(O)c3)CC2)ccc2c1CCCC2	-0.29	-0.43	0.55
CCOC(=O)N1CCN(CCCCNc2c3ccc(Cl)cc3nc3ccc(OC)cc23)CC1	10.8	9.69	7.38
Cc1ccc(O)cc1Nc1ccnc2ccc(-c3csc(CNCCN4CCOCC4)n3)cc12	3.28	2.25	1.59
Nc1c2c(nc3cc(NC(=O)c4ccc([N+](=O)[O-])cc4)ccc13)CCCC2	5.2	9.51	4.23
Clc1cc(Cl)c2cc(CN[C@H]3CCC[C@@H]3CNc3nc4ccccc4[nH]3)[nH]c2c1	0.55	1.94	2.36
O=C(c1cc(-c2cccs2)n[nH]1)N1CCN(S(=O)(=O)c2ccc(Cl)s2)CC1	3.98	1.77	2.9
Cc1ccc(CN2CCCN(Cc3cccc(NC(=O)c4cc5ccccc5s4)c3)CC2)cc1	-0.92	-0.94	-2.83
CCc1cn2c3c(cc(C(=O)N[C@@H](Cc4ccccc4)[C@H](O)CNCc4cccc(C)c4)cc13)N(C)S(=O)(=O)CC2	1.35	0.76	2.29
Cc1cccc2nc(-c3ccc(-c4ccc(NC(=O)NCc5cccc(F)c5)cc4)cc3)[nH]c12	11.4	12.2	10.3
CN(C)CCCSc1ccccc1NC(=O)C=Cc1ccccc1	5.73	7.21	6.85
CCC1CN(S(=O)(=O)c2ccc3c(c2)NC(=O)CC(=O)N3)c2cc(Cl)ccc2O1 (stereo unspecified)	2.65	2.92	3.29
